High-throughput results from PubChem BioAssay.
Compounds with a hit are over-represented: about 2.6% of the library has one in this group of screens.
TGFb SMAD3 inh – blocks TGF-b signaling. HepG2 CAGA-GFP TGF-b/SMAD3 reporter, GFP fluorescence, 18 h; TGF-beta stimulated, 500 pg/mL final. Potency, µM (highest dose often 46.1 µM), inactives show top-dose activity, negative = inhibition, actives largely listed as inhibitors. 1.2% of 410,000 active. AID 588855; note: potency is the fitted concentration of half-maximal effect; % is set by controls: 0 for no effect and ±100 for the full control effect; nearly all actives have a fitted effect of over 65% in size
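Smad-responsive CAGA-GFP expression was quantified in HEPG2 cells exposed to compounds and 500 pg/mL final TGF-beta for 18 h at 37 degrees C; unstimulated wells defined full inhibition.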
Giardia killer – Giardia lamblia killing | Giardia lamblia trophozoite viability | activity change, % at 7.66 µM, hits read low | 0.15% of 340,000 active | AID 540267; in the data active = activity change below about -80%; inconclusive = between about -30% and that limit;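 note: parasites exposed to compound for two days anaerobically before the ATP read; % is set by controls: 0 for no effect and ±100 for the full control effect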
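Anaerobic 48 hrs incubation at 37 deg C of 100 trophozoites/well with test compounds; ATPLite 1-Step luminescence, 15-30 min RT, reports cellular ATP as viability.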
ATXN viability – cell viability loss in ATXN counter-screen | S2 cells (HEK-293 line with an ATXN2-luciferase reporter) viability, CellTiter-Fluor protease fluorescence, 24 h | Potency, µM (doses to about 56.7 µM), hits mostly cytotoxic | 0.49% of 400,000 active; note: potency is the fitted concentration of half-maximal effect; nearly all actives have a fitted effect of over 40% in size
ATXN2 expr inh – inhibitors of ATXN2 expression. HEK-293 ATXN2-luciferase reporter, luminescence, 24 h. Potency, µM (top dose mostly 57 µM), for the others: at the highest dose activity change, negative = inhibition, actives largely listed as inhibitors. 0.72% of 360,000 active. AID 1745845; note: potency is the fitted concentration of half-maximal effect; % is set by controls: 0 for no effect and ±100 for the full control effect; nearly all actives have a fitted effect of over 55% in size
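ATXN2-luciferase reporter cells (luciferase flanked by upstream and downstream ATXN2 gene portions) were treated 24 h at 37 °C with compounds at up to 57 uM. SteadyGlo luminescence gave expression; GF-AFC fluorescence gave viability.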
uPA surface inh – blocks generation of uPA at the cell surface; 0.31% of 330,000 active; AID 540303; Potency, µM (highest dose often 38.3 µM), inactives show at the top dose activity change, negative = inhibition, most hits filed as inhibitors; cell surface uPA generation assay, qHTS; active = well fitted inhibition curve with a large enough effect; inconclusive = small, poorly fitted or top-dose-only effect; inactive = no such curve, though single readings can be large or run the other way; tested in mouse RAW 264.7 cells; note: potency is the fitted concentration of half-maximal effect; % is set by controls: 0 for no effect and ±100 for the full control effect; nearly all actives have a fitted effect of over 55% in size
HepG2 tox-1 – counter-screen for TGF-b inhibitors: cytotoxicity in HepG2 cells; HepG2 CAGA-GFP viability, ATP luminescence, 18 h; Potency, µM (highest dose often 46.1 µM), for inactives: at the highest dose activity change, negative = cytotoxicity, usual class: cytotoxic; 0.76% of 410,000 active; AID 588856; note: potency is the fitted concentration of half-maximal effect
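CellTiter-Glo luminescence gave cytotoxicity after 18 hours at 37 degrees C. The cells were HepG2 CAGA-GFP in 1% FBS DMEM, stimulated with 500 pg/mL TGF-beta after compound addition. %Activity was normalised to no-cell wells (complete cell-killing) and DMSO (no toxicity), and curves were fitted and classified.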
TGFb CAGA inh – TGF-b pathway inhibition, cherry-pick retest | shares compounds with TGFb SMAD3 inh | HepG2 CAGA-GFP TGF-b reporter, GFP fluorescence, 18 h; cells stimulated with TGF-beta, 500 pg/mL | Potency, µM (doses to about 46.1 µM), for the others: at the highest dose activity, negative = inhibition, most hits filed as inhibitors | 63% of 1,600 active | AID 720534; note: potency is the fitted concentration of half-maximal effect; % is set by controls: 0 for no effect and ±100 for the full control effect; nearly all actives have a fitted effect of over 65% in size
HepG2 tox-2 – toxic to HepG2 cells in TGF-b counterscreen; shares compounds with TGFb SMAD3 inh; HepG2 CAGA-GFP viability, ATP luminescence, 18 h; cells stimulated with TGF-beta, 500 pg/mL; Potency, µM (series often up to 46.1 µM), for the others: top-dose activity, negative = cytotoxicity, usual class: inhibitors; 27% of 1,600 active; AID 720535; note: potency is the fitted concentration of half-maximal effect; % is set by controls: 0 for no effect and ±100 for the full control effect; nearly all actives have a fitted effect of over 70% in size
TGFb CCL64 inh – blocks TGF-b signaling in CCL64 reporter cells. Potency, µM (top dose mostly 46.1 µM), inactives show at the top dose activity, negative = inhibition, actives largely listed as inhibitors. CCL64 CAGA-GFP reporter, TGF-b stimulated, GFP fluorescence, 18 h. AID 720536. shares compounds with TGFb SMAD3 inh. 41% of 1,600 active; note: potency is the fitted concentration of half-maximal effect; nearly all actives have a fitted effect of over 65% in size
TGFb COP inh – TGF-b inhibition validated with COP promoter; shares compounds with TGFb SMAD3 inh; HepG2 COP-GFP TGF-b reporter, GFP fluorescence, 18 h; cells stimulated by added recombinant TGF-beta; Potency, µM (doses to about 46.1 µM), inactives show at the top dose activity, negative = inhibition, hits mostly inhibitors; 3% of 1,600 active; note: potency is the fitted concentration of half-maximal effect; nearly all actives have a fitted effect of over 70% in size
* hit, by the source's call; i = inactive; ? = inconclusive; . = no result shown; [ ] = remark or other dose. Unless noted, calls come from the whole dose curve; as a rule, active = well fitted curve in the direction sought with a large enough effect; inconclusive = small, poorly fitted or top-dose-only effect, or another doubt; inactive = no such curve, though single readings can be large; an effect the other way counts as inactive or inconclusive.

SMILES | TGFb SMAD3 inh | Giardia killer | ATXN viability | ATXN2 expr inh | uPA surface inh | HepG2 tox-1 | TGFb CAGA inh | HepG2 tox-2 | TGFb CCL64 inh | TGFb COP inh
CC(C)C[C@H]1CN([C@@H](Cc2ccc(O)cc2)CN2CCC[C@@H]2CN2C(=S)NC[C@@H]2Cc2ccccc2)C(=S)N1CC1CCCCCC1 | 10µM* | . | ? | ? | . | -4.9% | ? | -8.7% | ? | 28.3%
CC1=Nc2ccccc2/C1=C(/C)c1c(C)[nH]c2ccccc12 | 5.0% | . | . | . | . | 1.4% | . | . | . | .
CC(C)(C)c1cc(C(c2cccnc2)N2CCN(CCO)CC2)cc(C(C)(C)C)c1O (stereo not drawn) | 7.94µM* | 20.1 | . | ? | ? | 12.6µM* | 5.17µM* | 14.6µM* | 4.61µM* | ?
O=C(O)CSCC(=O)NC1CCSC1=O (stereo not drawn) | . | . | i | 1.8% | . | . | . | . | . | .
C[C@]12c3[nH]c4cc(-c5ccco5)ccc4c3CCN1C(=O)[C@@H](CC(=O)NCC13CC4CC(CC(C4)C1)C3)C[C@@H]2C(=O)N1CCOCC1 | 10µM* | 6.8 | ? | ? | ? | -3.1% | 9.2µM* | ? | ? | 60.1%
O=C1CCCc2c(O)cccc21 | . | . | i | 57.3% | . | . | . | . | . | .
CC1=Nc2ccccc2/C1=C\c1sc(Nc2ccc(C)cc2)nc1O | 11.2µM* | ? | ? | -3.9% | -14.6% | -2.9% | 5.17µM* | ? | 5.17µM* | 16.8%
COc1ccc(C(NC(C)=O)c2cc(Cl)c3cccnc3c2O)cc1 (stereo not drawn) | 7.08µM* | -16.3 | i | 4.47µM* | 6.31µM* | -43.1% | ? | ? | 13µM* | 20.2%
COc1cccc2cc(C(=O)NCc3ccc(C)cc3)c(=O)oc12 | 18.9% | 1.6 | i | 2.4% | -13.7% | 2.8% | . | . | . | .
CC1CCc2[nH]c3ccc(C(=O)N4CCCC(C(F)(F)F)C4)cc3c2C1 (stereo not drawn) | 14.1µM* | -7.5 | i | 5.6% | 7.2% | 7.7% | ? | ? | 20.6µM* | 58.4%
O=C1c2cccc(OCc3ccc(F)cc3)c2CCN1Cc1ccc(F)cc1 | 6.31µM* | -16.9 | i | ? | -5.1% | -28.8% | 23.1µM* | ? | 13µM* | 31.4%
COc1cc(OC)c(OC)cc1CN1CCCC(c2[nH]ncc2-c2cccc(C(F)(F)F)c2)C1 (stereo not drawn) | . | . | i | . | . | . | . | . | . | .
CC(CCc1ccc(O)cc1)NCCC(c1ccccc1)c1ccccc1 (stereo not drawn) | ? | -21.2 | ? | ? | -2.5% | -88.0% | . | . | . | .
O=C(N/N=C/C=C/c1ccccc1[N+](=O)[O-])c1ccncc1 | 15.3% | -4.2 | i | 8.5% | 1.8% | -1.5% | . | . | . | .
CCCc1c(C)nn(C(=O)/C(C#N)=N/Nc2ccccc2[N+](=O)[O-])c1C | 0.1% | -5.2 | i | -8.3% | 6.4% | -0.5% | . | . | . | .
CCCc1nc([N+](=O)[O-])c(S(=O)(=O)c2ccccc2)n1CC(C)C | 10µM* | 39.6 | ? | ? | -9.8% | -64.1% | 20.6µM* | ? | 16.4µM* | 28.4%
COc1cc(NC(=O)c2ccccn2)cc(OC)c1OC | 4.9% | -8.7 | i | . | -11.9% | 6.0% | . | . | . | .
CCC1=Nc2cc(C(=O)NCC3CCCO3)ccc2Sc2ccc(Br)cc21 (stereo not drawn) | 11.2µM* | -11.6 | ? | . | ? | -15.9% | 18.4µM* | -1.5% | ? | 4.4%
O=C(Nc1nc2cc3c(cc2s1)OCCO3)c1ccc([N+](=O)[O-])o1 | ? | -88.6* | i | 16.5% | -12.6% | -16.3% | 0.82µM* | 4.11µM* | ? | 24.1%
C=C(C)COc1ccc(-c2ncncc2-c2ccc(Br)cc2)c(O)c1 | ? | 12.5 | . | -12.6% | -13.6% | -21.9% | . | . | . | .
C[C@]12CC[C@H](O)CC1=CC[C@@H]1[C@H]2CC[C@]2(C)C(c3cccnc3)=CC[C@H]12 | . | . | . | -6.8%[25.6 µM] | . | . | . | . | . | .
CCNc1nc(N)c(C(=O)c2ccc(Cl)s2)s1 | 12.6µM* | 2.9 | i | 43.4% | 7.3% | -0.8% | 6.51µM* | ? | ? | 15.2%
CCN1CCN(CCCNC(=O)c2cc3c(s2)-c2ccccc2OC3)CC1 | ? | -6.2 | i | ? | -20.9% | -30.0% | . | . | . | .
CS(=O)(=O)c1ccc(C(=O)Nc2ccc(Cl)c(-c3ccccn3)c2)c(Cl)c1 | . | . | . | -4.7% | . | . | . | . | . | .
O=C(Nc1cc(Sc2ccccn2)cc([N+](=O)[O-])c1)c1cccc(F)c1 | 11.2µM* | -12.9 | ? | -10.4% | -9.8% | -17.7% | 10.3µM* | ? | 13µM* | 77.3%
O=C(O)c1ccc(/C=C2\COc3ccccc3C2=O)cc1 | 14.1µM* | -2.1 | i | -34.3% | -0.5% | -19.6% | 16.4µM* | 16.4µM* | -88.6% | 25.7%
C/C=C1\COC(C(=O)NCc2cccc(OC)c2OC)(C(F)(F)F)C=C1C=C1CCCCC1 (stereo not drawn) | ? | -19.0 | i | -25.8% | 9.3% | -18.3% | . | . | . | .
OCCN(CC(O)Cn1ccc2ccccc21)CC(O)Cn1ccc2ccccc21 (stereo not drawn) | ? | -7.2 | i | -8.4% | 2.2% | -36.6% | . | . | . | .
CC(=O)Oc1ccccc1C(=O)C=Cc1cccc([N+](=O)[O-])c1 | 7.08µM* | -11.7 | . | ? | -19.2% | -30.9% | 10.3µM* | ? | 5.8µM* | ?
CCCCCC/C=C/c1ccc(OC)c(C2C3C=CCC(C)C3C(=O)N2Cc2ccccc2)c1 (stereo not drawn) | 1.0% | -5.0 | . | . | . | 6.5% | . | . | . | .
